“And” between values parts separate entries of the source, which are not always exact repeats. Equal values may be shown once. The campaign covered roughly 5,500 compounds. About 2,000 (36%) were called active. Not shown: some 18% with an inconclusive outcome. No stated cut-off is given here; in the data, active means normalized growth mostly below about 0.91 (no sharp cut-off); inconclusive means no clear call, values can overlap the other calls; inactive means mostly above about 0.92. This is one part of the list.
Assay: chemical genetic growth profiling, strain panel (AID 1159580);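 further: tested at 20 µM; growth read once vehicle control cultures reached saturation at 30 °C; 1 = growth at the plate median or of vehicle wells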
Details: S. cerevisiae deletion strains, growth OD

Measured: normalized growth

O=c1[nH]oc2c1CCNC2
inactive: locus YAL013W, strain DEP1, stronger effect = lower value 1 and 1.01 | locus YAL021C, strain ccr4, stronger effect = lower value 1.01 | locus YAL026C, strain drs2, stronger effect = lower value 1.01 | locus YAL030W, strain snc1, stronger effect = lower value 0.998 | locus YAL040C, strain CLN3, stronger effect = lower value 0.99 | locus YBL061C, strain skt5, stronger effect = lower value 1 | locus YBR009C, strain hhf1, stronger effect = lower value 0.987 | locus YBR021W, strain FUR4, stronger effect = lower value 1.01 | locus YBR023C, strain chs3, stronger effect = lower value 0.998 | locus YBR171W, strain sec66, stronger effect = lower value 0.985 | locus YBR229C, strain ROT2, stronger effect = lower value 1 | locus YBR231C, strain swc5, stronger effect = lower value 0.976 | locus YBR279W, strain paf1, stronger effect = lower value 1.01 | locus YCL011C, strain gbp2, stronger effect = lower value 1.01 | locus YCL016C, strain dcc1, stronger effect = lower value 1 | locus YCL029C, strain bik1, stronger effect = lower value 0.97 | locus YCL061C, strain MRC1 (second series), stronger effect = lower value 1 | locus YCL069W, strain vba3, stronger effect = lower value 1 | locus YCR088W, strain abp1, stronger effect = lower value 0.999 | locus YDL005C, strain med2, stronger effect = lower value 1 | locus YDL035C, strain GPR1, stronger effect = lower value 0.999 | locus YDL040C, strain nat1, stronger effect = lower value 0.992 | locus YDL074C, strain BRE1, stronger effect = lower value 1.04 | locus YDL101C, strain DUN1, stronger effect = lower value 1.01 | locus YDL134C, strain PPH21, stronger effect = lower value 1.01 | locus YDL185W, strain tfp1, stronger effect = lower value 0.964 | locus YDL192W, strain arf1, stronger effect = lower value 0.976 | locus YDR001C, strain nth1, stronger effect = lower value 0.996 | locus YDR069C, strain doa4, stronger effect = lower value 0.993 | locus YDR101C, strain arx1, stronger effect = lower value 0.997 | locus YDR137W, strain rgp1, stronger effect = lower value 1.02 | locus YDR150W, strain NUM1, stronger effect = lower value 0.996 and 0.999 | locus YDR159W, strain sac3, stronger effect = lower value 0.973 | locus YDR162C, strain NBP2, stronger effect = lower value 1.02 | locus YDR195W, strain ref2 0.947 | locus YDR297W, strain sur2, stronger effect = lower value 1.01 | locus YDR318W, strain mcm21, stronger effect = lower value 0.966 | locus YDR334W, strain swr1, stronger effect = lower value 1 | locus YDR335W, strain msn5, stronger effect = lower value 1 | locus YDR363W, strain ESC2, stronger effect = lower value 1.01 | locus YDR388W, stronger effect = lower value 0.986 | locus YDR392W, strain spt3, stronger effect = lower value 1.01 | locus YDR502C, strain sam2, stronger effect = lower value 1 | locus YEL003W, strain gim4, stronger effect = lower value 0.998 | locus YEL037C, strain rad23, stronger effect = lower value 0.999 | locus YEL061C, strain CIN8 (second series), stronger effect = lower value 0.998 | locus YEL061C, strain CIN8, stronger effect = lower value 0.999 | locus YER002W, strain NOP16, stronger effect = lower value 1 | locus YER015W, strain faa2, stronger effect = lower value 1.01 | locus YER016W, strain bim1, stronger effect = lower value 1 | locus YER110C, stronger effect = lower value 0.967 | locus YER111C, strain swi4, stronger effect = lower value 0.994 | locus YER155C, strain BEM2 (second series), stronger effect = lower value 0.978 | locus YER155C, strain BEM2, stronger effect = lower value 0.998 | locus YER167W, strain BCK2, stronger effect = lower value 0.973 | locus YFR010W, strain ubp6, stronger effect = lower value 1.01 | locus YGL078C, strain dbp3, stronger effect = lower value 0.994 | locus YGL086W, strain mad1, stronger effect = lower value 0.963 | locus YGL167C, strain pmr1, stronger effect = lower value 0.999 | locus YGL173C, strain kem1, stronger effect = lower value 1.01 | locus YGL227W, strain vid30, stronger effect = lower value 0.994 | locus YGL240W, strain doc1, stronger effect = lower value 0.988 | locus YGL248W, strain PDE1, stronger effect = lower value 1 | locus YGL253W, strain hxk2, stronger effect = lower value 1.02 | locus YGR078C, strain PAC10, stronger effect = lower value 1.03 and 0.994 | locus YGR135W, strain pre9, stronger effect = lower value 1.01 | locus YGR229C, strain SMI1, stronger effect = lower value 1.03 | locus YGR252W, strain gcn5, stronger effect = lower value 0.97 | locus YHR013C, strain ard1, stronger effect = lower value 0.998 | locus YHR027C, strain rpn1, stronger effect = lower value 1.01 | locus YHR030C, strain SLT2, stronger effect = lower value 0.992 and 1.01 | locus YHR079C, strain IRE1 (second series), stronger effect = lower value 1 | locus YHR079C, strain IRE1, stronger effect = lower value 1.03 | locus YHR094C, strain hxt1, stronger effect = lower value 0.973 | locus YHR129C, strain ARP1, stronger effect = lower value 1 | locus YHR142W, strain chs7, stronger effect = lower value 1.03 | locus YHR200W, strain rpn10, stronger effect = lower value 0.975 | locus YIL066C, strain RNR3, stronger effect = lower value 1.01 | locus YIL073C, strain SPO22, stronger effect = lower value 0.902 | locus YIL125W, strain kgd1, stronger effect = lower value 0.987 | locus YIR030C, strain dcg1, stronger effect = lower value 0.982 | locus YJL092W, strain hpr5, stronger effect = lower value 0.998 | locus YJL095W, strain BCK1 (second series), stronger effect = lower value 0.999 | locus YJL095W, strain BCK1, stronger effect = lower value 1.06 and 1.02 | locus YJL115W, strain asf1, stronger effect = lower value 1.01 | locus YJL129C, strain trk1, stronger effect = lower value 1 | locus YJL134W, strain LCB3, stronger effect = lower value 0.994 | locus YJL154C, strain vps35, stronger effect = lower value 0.995 | locus YJL164C, strain tpk1, stronger effect = lower value 1 | locus YJL166W, strain qcr8, stronger effect = lower value 0.965 | locus YJL168C, strain set2, stronger effect = lower value 0.988 | locus YJL187C, strain SWE1 (second series), stronger effect = lower value 1.02 | locus YJR043C, strain POL32, stronger effect = lower value 0.987 | locus YJR066W, strain TOR1, stronger effect = lower value 0.921 | locus YJR075W, strain HOC1, stronger effect = lower value 1.08
